proKLK7 act: proKLK7 zymogen activators, primary screen, biochemical, fluorescence intensity; purified proKLK7, EDANS-DABCYL substrate fluorescence; 100% is mature enzyme control, 0% vehicle; 370,000 compounds, 0.9% hits; activation, % at 7 µM; AID 652039, 2013; Kallikrein-7 (Homo sapiens), P49862;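 active means activation above the mean of all tested compounds plus 3 SD, computed per campaign excluding outliers beyond control limits, cut at about 13% in these data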
ADAM10 inh: human ADAM10 inhibitors, primary screen, biochemical, QFRET, HTS; Disintegrin and metalloproteinase domain-containing protein 10 (Homo sapiens), O14672; recombinant ADAM10, EDANS/DABCYL FRET peptide cleavage, 3 h; inhibition, % at 7 µM; 370,000 compounds, 0.62% hits; AID 720582, 2013;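 active means inhibition above a per-campaign cutoff equal to the mean of compounds falling between control-based bounds plus 3 SD, cut at about 20% in these data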
GC-A act: GC-A stimulated cGMP production enhancers – HEK293 GC-A cells, cGMP TR-FRET, EC30 ANP, primary screen. activation, % at 10 µM. AID 1671463, 2021. Atrial natriuretic peptide receptor 1 (Homo sapiens), P16066. 0% at EC30 ANP, 100% saturating ANP. 370,000 compounds, 0.14% hits; in the data active means activation above about 40%
GC-B act: human GC-B receptor activators, primary screen, HEK293 GC-B cells, cGMP TR-FRET, EC30 CNP. Atrial natriuretic peptide receptor 2 (Homo sapiens), P20594. 0% at EC30 CNP, 100% saturating CNP. activation, % at 10 µM. 370,000 compounds, 0.11% hits. AID 1920062, 2024;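 active means activation at 10 µM reaching about 35% in either raw or pattern-adjusted values, limit read from the data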
ADAM17 inh: ADAM17 inhibitors, primary screen, biochemical, QFRET | recombinant ADAM17, EDANS/DABCYL FRET peptide cleavage | inhibition, % at 6.95 µM | 370,000 compounds, 0.83% hits | AID 720648, 2013;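 active means inhibition above the mean of compounds lying between control limits plus 3 SD, set per campaign, cut at about 8.5% in these data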
Target sequence (P78536 215-824 limits assumed): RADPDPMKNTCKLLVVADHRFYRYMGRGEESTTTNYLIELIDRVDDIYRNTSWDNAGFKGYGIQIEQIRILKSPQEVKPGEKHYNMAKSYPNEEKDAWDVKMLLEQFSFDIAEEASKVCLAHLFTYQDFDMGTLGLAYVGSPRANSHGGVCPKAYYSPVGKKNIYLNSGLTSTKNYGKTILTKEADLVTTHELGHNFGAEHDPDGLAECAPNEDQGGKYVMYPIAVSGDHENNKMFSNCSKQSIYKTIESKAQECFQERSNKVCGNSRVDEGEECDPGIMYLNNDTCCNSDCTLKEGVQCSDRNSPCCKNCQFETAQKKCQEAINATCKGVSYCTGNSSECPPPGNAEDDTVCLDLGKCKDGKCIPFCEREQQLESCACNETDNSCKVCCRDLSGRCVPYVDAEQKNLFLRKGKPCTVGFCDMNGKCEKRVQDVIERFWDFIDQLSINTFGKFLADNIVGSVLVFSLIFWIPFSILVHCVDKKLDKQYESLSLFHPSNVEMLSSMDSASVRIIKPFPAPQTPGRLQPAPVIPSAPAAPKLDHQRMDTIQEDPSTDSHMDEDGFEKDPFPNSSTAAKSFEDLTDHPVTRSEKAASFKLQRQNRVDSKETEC
proKLK7 act conf: proKLK7 zymogen activators, confirmation, biochemical, fluorescence intensity, triplicate. activation, % at 7 µM. 3,200 compounds, 68% hits. shares compounds with proKLK7 act. purified proKLK7, EDANS-DABCYL substrate fluorescence; scaled: vehicle 0, mature enzyme 100;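 active means activation, as change over the incubation, above the mean of all tested compounds plus 3 SD, cut at about 13% in these data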
EDANS interfere: EDANS-DABCYL substrate optical interference, artefact control for kallikrein-7 zymogen activator project, biochemical, fluorescence intensity, high throughput; shares compounds with proKLK7 act; no enzyme, 4 h; solvent 0%, active enzyme control 100%; activation, % at 7 µM; 3,200 compounds, 80% hits;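 active means activation above the all-compound mean plus 3 SD, ignoring values outside control-based bounds, cut at about 4.8% in these data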;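 further: value is the 4 h activation minus the activation read at time zero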
K7 EDANS ctr: EDANS fluorescence interference in dose response, no enzyme; shares compounds with proKLK7 act; EDANS-DABCYL peptide fluorescence interference; EC50, µM; 250 compounds, 20% hits; AID 720493;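 active means compounds that raise the fluorescence signal in this interference counterscreen, with EC50 at or below 10 µM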;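 further: intact quenched peptide substrate alone read at 355 nm excitation and 520 nm emission; signal is fluorescence gain from T0 to T4 after four hours at room temperature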
Each line names hits and unclear results; the compound was inactive in the other large screens (follow-up assays come after a bar, where shown). Hits are enriched below; roughly 2.2% of the tested compounds scored in any of these assays.

Cc1cccc(-n2c(O)c(C=Nc3cc(O)ccc3C)c3ccccc3c2=O)n1	none
Cc1cccn2c(=O)c3cc(C#N)c(=NC(=O)c4ccccc4)n(Cc4ccco4)c3nc12	proKLK7 act 45 | proKLK7 act conf 27 | EDANS interfere 17 | K7 EDANS ctr 7.8
Cc1cccn2c(=O)c3cc(C(=O)NCCN4CCOCC4)c(=N)n(CCCN4CCOCC4)c3nc12	proKLK7 act 25 | proKLK7 act conf inactive | EDANS interfere 8.1
Cc1cc(=O)oc2c3c(cc(OCC(=O)NC(C)C)c12)OC(C)(C)CC3	proKLK7 act 23.1 | proKLK7 act conf 47.1 | EDANS interfere 63.2
O=C(O)c1ccc(-c2nc(-c3ccc(Cl)cc3)cs2)cc1	none
COC(=O)[C@]12C[C@H](CC(=O)NCCC(C)C)C(=O)N(Cc3cccc4ccccc34)C1=C[C@H](C1CCCC1)O[C@@H]2C	none
CCCCN(CC)CCNC(=O)c1cc2c(=O)n(C)c3ccccc3c2s1	proKLK7 act 19.1 | proKLK7 act conf inactive | EDANS interfere inactive
CC(C)(C)c1ccc(-c2nnc(SCC(=O)c3ccc4ccccc4c3)n2-c2ccc(Cl)cc2)cc1	none
O=[N+]([O-])c1cccc2ccc(/C=C/c3ccc(Cl)cc3)nc12	none
CN1CCN(C(=O)c2ccc(-c3cnc4cccnn34)cc2)CC1	proKLK7 act 67 | proKLK7 act conf 69 | EDANS interfere 70
CC(=O)CC[C@H]1CC[C@]2(CCCN(Cc3nccn3C)C2)O1	none
N=c1c(C(=O)NC2CCCC2)cc2c(=O)n3ccccc3nc2n1CCCN1CCOCC1	proKLK7 act 26 | proKLK7 act conf inactive | EDANS interfere inactive
COc1cc2c3c(c1OC)C(=O)CC3CCCC2 (configuration not stated)	none
N=C1/C(=C\c2coc3ccccc3c2=O)C(=O)N=C2SC(c3ccncc3)=NN12	proKLK7 act 43 | proKLK7 act conf 47 | EDANS interfere 39 | K7 EDANS ctr inactive
Nc1ccc(-c2nc3c(Cl)c(N)ccc3[nH]2)cc1	proKLK7 act 70.4 | proKLK7 act conf 70.1 | EDANS interfere 76.8
CNc1nc2sc3c(c2c(=O)n1C)CC(C)(C)SC3	proKLK7 act 23.2 | proKLK7 act conf inactive | EDANS interfere inactive
COc1ccc(CNC(=O)COC(=O)c2cc(-c3cccs3)nc3ccccc23)cc1OC	proKLK7 act 15 | proKLK7 act conf inactive | EDANS interfere inactive
Cc1ccc(S(=O)(=O)NCCC(=O)Oc2ccc3ccc(=O)oc3c2)cc1	proKLK7 act 48.6 | proKLK7 act conf 612.9 | EDANS interfere 625.5
Cc1ccc(S(=O)(=O)NCCc2cn3nc(C)c(C)nc3n2)cc1C	proKLK7 act 57.9 | proKLK7 act conf 41.3 | EDANS interfere 49.3
CCCn1c(=N)c(C(=O)NCC2CCCO2)cc2c(=O)n3cccc(C)c3nc21 (configuration not stated)	proKLK7 act 83.4 | proKLK7 act conf inactive | EDANS interfere inactive
COC(=O)[C@]12C[C@H](CC(=O)NCc3ccccc3)C(=O)N(Cc3cccc4ccccc34)C1=C[C@H](COCc1ccccc1)O[C@@H]2C	none
N#Cc1cc(F)cc(OC[C@@H](O)CN2CCC(C(O)(c3ccccc3)c3ccccc3)CC2)c1	none
CCOC(=O)Cn1cc(CN2C(C(=O)OC)CN(Cc3ccccc3)CCS2(=O)=O)nn1 (configuration not stated)	none
CNc1cncc(-c2ccc(F)cc2F)n1	proKLK7 act 13.9 | proKLK7 act conf 19.8 | EDANS interfere 49.5
O=C1NN(c2ccc(Br)cc2)C(=O)/C1=C\c1ccc(O)cc1O	proKLK7 act 157 | proKLK7 act conf 181 | EDANS interfere 196
O=C(COc1ccc(F)cc1)NNC(=O)c1cc2ccccc2oc1=O	none
CN1CCN(C(=O)/C=C\c2ccc(Cl)cc2)CC1	none
CCC(=O)N1CCc2cc(Br)c(S(=O)(=O)N3CCC(C(=O)NCCCOC(C)C)CC3)cc21	none
CN1CCN(C(=O)C2=C[C@@H](c3csc4ccccc34)C[C@@H](OCc3ccc(CO)cc3)O2)CC1	none
CCOC(=O)c1cc2c(=O)n3ccccc3nc2n(CC(C)C)c1=NC(=O)c1ccco1	proKLK7 act 29.7 | proKLK7 act conf 24.1 | EDANS interfere 25.6
S=C(Nc1ccc2nc(-c3ccccn3)c(-c3ccccn3)nc2c1)N1CCCCCC1	none
CC1(C)C=Cc2ccc(O)c(C(=O)/C=C/c3ccccc3)c2O1	none (no result: proKLK7 act)
COCCCn1c(C(=O)N2CCOCC2)cc2c(=O)n3ccccc3nc21	proKLK7 act 47 | proKLK7 act conf 72 | EDANS interfere 80
COC(=O)[C@]12C[C@H](CC(=O)N3CCN(C(=O)c4ccco4)CC3)C(=O)N(Cc3ccc(Cl)cc3Cl)C1=C[C@H](C1CCCC1)O[C@@H]2C	none
COc1cccc(NC(=O)c2cc(-c3ccc(OC)cc3OC)nc3ccccc23)c1	proKLK7 act 66.7 | proKLK7 act conf inactive | EDANS interfere inactive
Nc1ccc2nc(-c3ccc(Cl)cc3)[nH]c2c1	proKLK7 act 66.3 | proKLK7 act conf 64.3 | EDANS interfere 65.9
COc1ccc2oc(-c3ccccc3)cc(=O)c2c1	proKLK7 act 14 | proKLK7 act conf inactive | EDANS interfere inactive
CC(C)(C)OC(=O)NCCCC[C@H](NC(=O)c1[nH]cnc1C(=O)N[C@@H](Cc1ccccc1)C(=O)OC(C)(C)C)C(=O)OC(C)(C)C	none
CCc1ccc(/C=C2\Oc3c(ccc(O)c3CN3CCN(C)CC3)C2=O)cc1	proKLK7 act 57.7 | proKLK7 act conf 17.5 | EDANS interfere 36.7
O=S1(=O)C=CCN1Cc1cn(Cc2ccccc2)nn1	none
O=C(COC(=O)c1ccccc1NCCO)NCC1CCCCC1	proKLK7 act 21 | proKLK7 act conf inactive | EDANS interfere 5.2
O=S(=O)(c1ccc(Cl)cc1)N1CCCc2ccccc21	none
COc1ccc(-c2cc(C(=O)Oc3ccc([N+](=O)[O-])cc3)c3ccccc3n2)cc1	proKLK7 act 33 | proKLK7 act conf 64 | EDANS interfere 71
NC(=O)[C@@H]1CC2(CC(c3cccc(NC(=O)CC(c4ccccc4)c4ccccc4)c3)=NO2)CN1C(=O)[C@@H]1CCC(=O)N1 (some centres not stated)	none

High-throughput results: PubChem, several laboratories
